Source: PubChem BioAssay (National Center for Advancing Translational Sciences (NCATS))
This is a sample that favours compounds with a hit; in the whole collection about 10% have one here.
BAZ2B block = qHTS Assay for Inhibitors of BAZ2B; 360,000 compounds, 4.4% hits; AID 504333, 2011; AlphaScreen BAZ2B-H3K14Ac peptide displacement; Bromodomain adjacent to zinc finger domain protein 2B (Homo sapiens), Q9UIF8; Potency, µM (highest dose often 114 µM), without a hit: at the highest dose activity change, negative = inhibition, hits mostly inhibitors; also: potency is read from the fitted curve at half-maximal effect; % is scaled to controls: 0 for no effect and ±100 for the full control effect; nearly all actives have a fitted effect of over 60% in size
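BAZ2B 50 nM plus b-H3(5-23)K14Ac 50 nM, PBS pH 7.4/0.01% Tween-20, 30 min RT; compound added (max 110 uM), 30 min RT; streptavidin donor/Ni-chelate acceptor beads 10 ug/mL final, 20 min dark; AlphaScreen read.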
Six1-Eya2 inh = qHTS Assay for Inhibitors of the Six1/Eya2 Interaction; AID 651725, 2012; Homeobox protein SIX1 (Homo sapiens) + Protein phosphatase EYA2 (Homo sapiens), …; activity change, % (concentration not given with the values); 360,000 compounds, 0.56% hits; AlphaScreen GST-Six1/His-Eya2 binding, biochemical; hits give low values; in the data active = activity change below about -65%; inconclusive = mostly about -30% to -63%; also: % is scaled to controls: 0 for no effect and ±100 for the full control effect
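AlphaScreen luminescence read after one hour at 37 °C in darkness. Pin-transferred compounds met GST-Six1 and His-Eya2 protein (5X stock 250 nM/500 nM) plus glutathione donor and Ni-chelate acceptor beads (5X, 50 ug/mL).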
CtBP-E1A blk = qHTS Assay for Inhibitors of the CtBP/E1A Interaction; CtBP / adenovirus E1A interaction (AlphaScreen); AlphaScreen GST-E1A/His-CtBP binding, 1536-well; hits give low values; activity change, % (concentration not given with the values); 340,000 compounds, 0.49% hits; in the data active = activity change below about -65%; inconclusive = mostly about -30% to -63%; also: % is scaled to controls: 0 for no effect and ±100 for the full control effect
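Protein mix (5X: 125 nM each GST-E1A, His-CtBP) was incubated with pinned compound 2 h at 37 deg C in dark, in 50 mM Tris pH 8.0 buffer with 300 mM NaCl. Glutathione donor and nickel acceptor beads followed; AlphaScreen signal read after 1 h.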
JMJD2A Tudor = qHTS Assay for Inhibitors of JMJD2A-Tudor Domain | Lysine-specific demethylase 4A (Homo sapiens), O75164 | AlphaScreen JMJD2A-Tudor / H3K4me3 peptide binding | Potency, µM (highest dose often 114 µM), inactives show at the top dose activity change, negative = inhibition, most hits filed as inhibitors | 390,000 compounds, 4.4% hits; also: potency is read from the fitted curve at half-maximal effect; % is scaled to controls: 0 for no effect and ±100 for the full control effect; nearly all actives have a fitted effect of over 50% in size
G9a block = qHTS Assay for Inhibitors of Histone Lysine Methyltransferase G9a | Potency, µM (top dose mostly 102 µM), without a hit: at the highest dose activity, negative = inhibition, actives largely listed as inhibitors | 350,000 compounds, 8.8% hits | Histone-lysine N-methyltransferase EHMT2 (Homo sapiens), Q96KQ7 | G9a H3K9 monomethylation, AlphaScreen, 2 h; also: potency is read from the fitted curve at half-maximal effect; % is scaled to controls: 0 for no effect and ±100 for the full control effect; nearly all actives have a fitted effect of over 75% in size
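G9a (20 nM) was preincubated 15 min with compound, then reacted 2 h at room temperature with 500 nM biotin-H3K9 peptide and 20 µM SAM. Monomethyl-H3K9 detected by AlphaScreen using anti-H3K9me1 antibody.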
HP1b chromo inh = HTS for Inhibitors of HP1-beta Chromodomain Interactions with Methylated Histone Tails | AlphaScreen HP1-beta / biotin-H3K9me3 peptide binding | Potency, µM (titrated, usually from 114 µM), for the others: at the highest dose activity change, negative = inhibition, actives largely listed as inhibitors | Chromobox protein homolog 1 (Homo sapiens), P83916 | 390,000 compounds, 0.56% hits; also: potency is read from the fitted curve at half-maximal effect; nearly all actives have a fitted effect of over 70% in size
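Compound inhibition of the preformed complex between 50 nM HP1-beta and 50 nM biotinylated H3K9me3 peptide was read by AlphaScreen. Buffer was PBS pH 7.4 with 0.01% Tween-20. Incubations ran 30 min at room temperature, with 10 ug/mL donor/acceptor beads.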
Active calls of the source: *; ? = inconclusive; nt = not tested or not shown; [ ] = dose if it differs, or a comment. Unless noted, calls follow the shape of the dose curve; as a rule, active = well fitted inhibition curve with a large enough effect; inconclusive = small, poorly fitted or top-dose-only effect; inactive = no such curve, though single readings can be large or run the other way.

SMILES | BAZ2B block | Six1-Eya2 inh | CtBP-E1A blk | JMJD2A Tudor | G9a block | HP1b chromo inh
COc1ccc(CNC(=O)c2cc3cc(C)ccc3n2C)cc1 | 2% | nt | nt | -9% | -2%[59 µM] | 10%
COc1ccc(Nc2nc(N)nc(CN3CCC(C)CC3)n2)cc1 | -33% | 2 | 2 | -23% | 20µM* | 7%
COc1ccc(NC(=O)CN(C)C(=O)c2ccc(-c3cccc(C(F)(F)F)c3)o2)cc1 | -21% | -5 | -1 | -15% | 21% | 8%
Cc1ccc(-n2c(=O)c3ccc(C(=O)NCc4ccco4)cc3n(Cc3ccc(Cl)cc3)c2=O)cc1 | nt | nt | nt | -13% | 0%[59 µM] | 22%
Cc1ccc(Nc2nc3ccc(C)cc3nc2-n2nc(C)cc2C)c(C)c1 | 31% | nt | nt | 93% | 83%[59 µM] | 165%
Cc1cc(/C=N/NC(=O)c2cccc(F)c2)c(C)n1-c1ccccc1 | -32% | -2 | nt | ? | -46% | -2%
COc1cc(C(=O)NNC(=S)Nc2ccc(S(N)(=O)=O)cc2)cc(OC)c1OC | -23% | -2 | nt | -5%[11.4 µM] | 8.9µM* | -10%
Cc1ccc(C)c(Cn2cc(CCC(=O)NC3CCCCC3)c3ccccc32)c1 | -17% | nt | nt | -17% | -7%[59 µM] | 14%
Nc1c(C(=O)Nc2ccc(F)cc2)sc(=S)n1-c1ccccc1F | -12% | -1 | 1 | -19% | 7.9µM* | -22%
COc1ccccc1NC(=O)CCNS(=O)(=O)c1ccc2c(c1)CCN2C(=O)C1CC1 | -5% | nt | nt | -23% | 31%[59 µM] | 19%[57 µM]
N#Cc1ccsc1NC(=O)COc1ccc(-c2nnco2)cc1 | -5% | ? | ? | -25% | 40µM* | 29%
COc1cccc(NC(=O)CN2C(=O)NC3(CCCc4ccccc43)C2=O)c1 (centres undefined) | -4% | 0 | 7 | -1% | 10µM* | 39%
Cc1ccc(OCCSc2nc3ccccc3n2CCC(=O)O)cc1C | -12% | nt | nt | -34% | ? | 20%
O=C1CC(Sc2nnc(-c3ccccc3)o2)C(=O)N1c1ccccc1 (centres undefined) | 10% | 4 | 2 | -8% | ? | 3%
COc1ccc(/C=C/C(=O)NCc2cccnc2)cc1 | 3% | 0 | 7 | 3% | -4% | 38%
CCOc1ccc(C(c2c(O)nc(SC)[nH]c2=O)c2c(O)nc(SC)[nH]c2=O)cc1 | nt | 2 | nt | -21% | nt | 32%
Oc1ccc(N=Nc2n[nH]c(-c3ccccc3)n2)cc1 | ? | -13 | -7 | ? | 3.2µM* | -9%
CC[C@H](NC(C)C)[C@H](O)c1ccc(O)c2[nH]c(=O)ccc12 | nt | nt | nt | nt | 17%[59 µM] | nt
CC(=NNc1nc2ccccc2s1)c1ncccn1 | nt | -92* | 0 | 45µM* | nt | -28%
COc1ccc(-c2onc(C)c2C)cc1S(=O)(=O)NCc1ccco1 | -25% | nt | nt | -6% | 0%[59 µM] | 10%
CN1CCC(Oc2ccccc2Sc2ccc(C(F)(F)F)cc2)CC1 | 79µM* | -11 | -1 | ? | ? | 11%
COC(=O)c1ccc(C(=O)OC)c(NC(=O)c2ccc(-c3ccccc3)s2)c1 | 20% | nt | nt | 0% | 24%[59 µM] | 67%
N#CC1=C(N)Oc2cc(O)ccc2C1c1cccs1 (centres undefined) | -3% | -16 | 0 | -3% | 56µM* | 28%
CCCCc1nc(SCC(=O)Nc2nnc(CCCC)s2)n[nH]1 | -28% | -2 | nt | 3% | ? | 43%
O=C(O)c1ccc(Nc2ncc([N+](=O)[O-])cc2[N+](=O)[O-])cc1 | ? | 11 | -1 | -21% | 45µM* | -3%
